{"source": "PubChem BioAssay (Tox21)", "note": "Values joined by “and” are separate entries in the source; they are usually repeats but may differ in a detail not shown here. Equal entries are not always repeated. Inconclusive results are not listed. Where a call stands in place of a potency, no number is given. The source holds several records for some structures; these can differ, active in one and inactive in another. Active and inactive are the calls of the source. Calls follow the shape of the dose curve; as a rule, active = well fitted activation curve with a large enough effect in the signal ratio in the repeat runs (not every such curve was filed as active); inconclusive = weak or mixed curves, or effect the other way; inactive = no such curve, though single readings can be large or run the other way; the % refers to the signal ratio. Potency is read from the fitted curve at half-maximal effect.", "data": [{"assay": "qHTS assay for small molecule agonists of the antioxidant response element (ARE) signaling pathway (AID 743202)", "details": "HepG2 ARE-bla reporter, beta-lactamase FRET, 16 h; series mostly up to 73.3 µM", "text": "U.S. Tox21 Program National Center for Advancing Translational Sciences [NCATS] NIH Chemical Genomics Center [NCGC] U.S. Environmental Protection Agency [EPA] National Institutes of Environmental Health Sciences [NIEHS] National Toxicology Program [NTP] U.S. Food and Drug Administration [FDA] Tox21 Assay Overview: Oxidative stress has been implicated in the pathogenesis of a variety of diseases ranging from cancer to neurodegeneration. The antioxidant response element (ARE) signaling pathway plays an important role in the amelioration of oxidative stress. The CellSensor ARE-bla HepG2 cell line (Invitrogen) can be used for analyzing the Nrf2/antioxidant response signaling pathway. Nrf2 (NF-E2-related factor 2) and Nrf1 are transcription factors that bind to AREs and activate these genes. The CellSensor ARE-bla Hep G2 cell line contains a beta-lactamase reporter gene under control of the Antioxidant Response Element (ARE) stably integrated into HepG2 cells. The activation of the report gene under culture conditions can be detected by fluorescence intensity. This cell line has been used to screen the Tox21 10K compound library to identify agonists that induce oxidative stress.\nTox21 Assay Protocol Summary: The ARE-bla cells were dispensed at 2,000 cells/5 ul/well in 1536-well black wall/clear bottom plates using a Multidrop dispenser. After the assay plates were incubated at a 37 C/5% CO2 incubator for 5 hours, 23 nL of compounds dissolved in DMSO, positive controls or DMSO only was transferred to the assay plate by a pin tool. The plates were incubated at 37 C for 16 hours. After 1 uL of LiveBLAzer B/G FRET substrate was added using a Flying Reagent Dispenser, the plates were incubated at room temperature for 2 hours, and fluorescence intensity was measured by an Envision plate reader.", "values": [{"smiles": "COC(=O)CCCC(=O)OC", "Potency": "inactive"}, {"smiles": "C=CC[N+](C)(C)CC=C", "Potency": "inactive"}, {"smiles": "CC(=O)OCc1ccco1", "Potency": "inactive"}, {"smiles": "N#Cc1ccccc1", "Potency": "inactive"}, {"smiles": "CCO[Si](CCC#N)(OCC)OCC", "Potency": "inactive"}, {"smiles": "CCNC(=S)NCC", "Potency": "inactive"}, {"smiles": "CC(C)OP(=O)(CP(=O)(OC(C)C)OC(C)C)OC(C)C", "Potency": "inactive"}, {"smiles": "COc1ccc(N)c(C)c1", "Potency": "inactive"}, {"smiles": "CC(=O)CC(C)(C)O", "Potency": "inactive"}, {"smiles": "O=C(O)c1cc2ccccc2cc1O", "Potency": "inactive"}, {"smiles": "CC(CCO)CC(C)(C)C", "note": "(stereo not given)", "Potency": "inactive"}, {"smiles": "CCCOC(=O)c1ccccc1", "Potency": "inactive"}, {"smiles": "O=S(=O)(O)c1ccc(N=Nc2c(O)ccc3cc(S(=O)(=O)O)ccc23)cc1", "Potency": "inactive"}, {"smiles": "Brc1ccc(Br)c(Br)c1", "Potency": "inactive"}, {"smiles": "C[C@]12CCC(=O)C=C1CC[C@@H]1[C@@H]2[C@@H](O)C[C@@]2(C)[C@H]1CC[C@]2(O)C(=O)CO", "Potency": "inactive"}, {"smiles": "CCCCCCO", "Potency": "inactive"}, {"smiles": "CCOCC(=O)O", "Potency": "inactive"}, {"smiles": "CC(C)CC(C)O", "note": "(stereo not given)", "Potency": "inactive and 30.6 µM (active)"}, {"smiles": "CC(C)CCCCCCCOC(=O)CCCCC(=O)OCCCCCCCC(C)C", "Potency": "inactive"}, {"smiles": "O=C(O)c1ccc(C(=O)O)c(C(=O)O)c1", "Potency": "inactive"}, {"smiles": "CN1C(=O)CC[C@H]1c1cccnc1", "Potency": "inactive"}, {"smiles": "CC(=O)CCC=C(C)C", "Potency": "inactive"}, {"smiles": "CC1(C)S[C@@H]2[C@H](NC(=O)COc3ccccc3)C(=O)N2[C@H]1C(=O)O", "Potency": "inactive"}, {"smiles": "NC(=S)NNC(N)=S", "Potency": "inactive"}, {"smiles": "Cc1ccc(C(C)C)c(O)c1", "Potency": "inactive"}, {"smiles": "CCOCCOCCOCCO", "Potency": "inactive"}, {"smiles": "CCNc1cccc(C)c1", "Potency": "inactive"}, {"smiles": "O=C(O)/C=C/C(=O)O", "Potency": "inactive"}, {"smiles": "CC(=O)c1ccc(O)cc1", "Potency": "inactive"}, {"smiles": "CCCCCCCO", "Potency": "inactive"}, {"smiles": "CN/C(=C\\[N+](=O)[O-])NCCSCc1csc(CN(C)C)n1", "Potency": "inactive"}, {"smiles": "COc1ccc(C)cc1N", "Potency": "inactive"}, {"smiles": "C=C(C)[C@H]1CC=C(C)C(=O)C1", "Potency": "inactive"}, {"smiles": "CC1(C)CC(N)CC(C)(CN)C1", "note": "(stereo not given)", "Potency": "inactive"}, {"smiles": "c1ccc2c(c1)Cc1ccccc1-2", "Potency": "inactive"}, {"smiles": "CCCCCCCCCCN", "Potency": "inactive"}, {"smiles": "CC(C)CC(=O)CC(C)CC(C)C", "note": "(stereo not given)", "Potency": "inactive"}, {"smiles": "CC(=O)OC1CC(C)OC(C)O1", "note": "(stereo not given)", "Potency": "inactive"}, {"smiles": "O=C(O)c1ccccc1C(=O)O", "Potency": "inactive"}, {"smiles": "OCc1cccc(Oc2ccccc2)c1", "Potency": "inactive"}]}]}
